A selection: hits, their analogues and other compounds. The true share with any hit is near 3.4%.
FBW7 activator – human FBW7 E3 ligase activation, primary screen; AlphaScreen FBW7–phospho-cyclin E peptide binding, activator screen; normalized activity (activation), % at 26.1 µM; 0.13% of 650,000 active; AID 1259310; in the data active = normalized activity above about 1.9%;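 also: purified mutant Fbw7 with reduced substrate affinity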
TEAD-YAP inh – TEAD-YAP interaction inhibition | HEK-TIYL cells, TEAD-Gal4/YAP UAS-luciferase luminescence | inhibition, % at 9.12 µM | 1.4% of 640,000 active | AID 1259422; in the data active = inhibition above about 32%;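 also: 0% = median of test compound wells and 100% = reference inhibitor wells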
GPR151 activ – human GPR151 activation. activation, % at 11.2 µM. 1% of 650,000 active. PathHunter beta-arrestin GPR151 cells, luminescence; in the data active = activation above about 4.9%;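 also: 0% = median of compound wells and 100% = cells with positive control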
Target sequence (Q8TDV0 whole entry, looked up): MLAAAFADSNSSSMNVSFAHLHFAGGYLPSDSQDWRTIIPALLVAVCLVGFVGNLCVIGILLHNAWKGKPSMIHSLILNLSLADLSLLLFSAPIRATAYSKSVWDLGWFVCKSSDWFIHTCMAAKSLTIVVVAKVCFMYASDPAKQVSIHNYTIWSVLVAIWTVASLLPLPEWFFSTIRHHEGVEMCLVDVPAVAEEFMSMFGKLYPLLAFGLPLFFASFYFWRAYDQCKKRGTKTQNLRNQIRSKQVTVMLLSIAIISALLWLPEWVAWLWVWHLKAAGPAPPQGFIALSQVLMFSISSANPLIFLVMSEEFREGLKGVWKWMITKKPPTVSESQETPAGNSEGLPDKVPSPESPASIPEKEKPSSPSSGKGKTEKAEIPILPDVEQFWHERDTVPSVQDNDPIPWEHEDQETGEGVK
MITF inh – human MITF inhibition, primary screen; AlphaScreen MITF homodimerization, bead proximity signal; inhibition, % at 2.6 µM; O75030; 0.91% of 650,000 active; in the data active = inhibition above about 50%;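 also: 0% = vehicle wells with protein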
GPR151 conf act – confirmation of human GPR151 activators; shares compounds with GPR151 activ; GPR151 PathHunter beta-arrestin cells, luminescence, 90 min; % of EA-reagent control over plate median; activation, % at 11.2 µM; 6,700 tested, under 10 active; AID 1508609;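 active = mean percent activation across replicates above the confirmation screen cutoff of 4.91%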
GPR119 ag – counter-screen for GPR151 activators: effect on human GPR119 | 0.3% of 6,700 active | activation, % at 11.2 µM | AID 1508611 | GPR119 PathHunter beta-arrestin cells, luminescence, 90 min; 0 = compound-well median, 100 = enzyme-acceptor control | shares compounds with GPR151 activ;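 active = mean percent activation in the counterscreen above 29.09%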;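 also: counterscreen on off-target GPR119 to flag nonselective hits from the GPR151 activator screen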
An asterisk follows results filed as active; x = not tested or not shown; ! = repeats disagree.

SMILES	FBW7 activator	TEAD-YAP inh	GPR151 activ	MITF inh	GPR151 conf act	GPR119 ag
COc1ccccc1NC(=O)c1cc2ccccc2oc1=Nc1ccc(Cl)cc1Cl	0	-19	9.2*	-2	0	9
CCOc1cccc2c1OC(c1ccccc1Cl)N1N=C(c3ccc(C)o3)CC21 (stereo unspecified)	0	-23	-1	-5	x	x
C/C(CCc1ccccc1)=N/Nc1ccc([N+](=O)[O-])cc1	0	1	8.0*	8	0	-5
CCOc1ccc(-n2c(=O)cc(N3CCN(c4ccccc4F)CC3)[nH]c2=O)cc1	0	3	1	2	x	x
COc1cccc(OC)c1C(=O)Nc1nc2c(s1)CCCC2	1	-33	1	9	x	x
CC(=O)n1c(SCC(=O)Nc2ccc(C(C)C)cc2)nc2ccccc21	0	-11	6.8*	-1	0	13
COc1cc(NC(=O)CSc2nnnn2-c2ccc(OC)c(OC)c2)cc(OC)c1	0	3	5.0*	1	0	1
N#C/C(=C\c1ccc(-c2ccccc2C#N)o1)C(N)=S	0	1	6.0*	0	0	1
COc1ccc(O[C@H]2C=C[C@@H](c3ccccc3)O[C@@H]2CO/N=C2/[C@H]3CCn4c(=O)n(-c5ccccc5)c(=O)n4[C@H]3[C@H](O)[C@@H]3O[C@H]23)cc1	0	x	6.7*	1	0	-1
COc1ccccc1NC(=O)CSc1nc2ccsc2c(=O)n1Cc1ccccc1	0	4	6.0*	0	1	10
COCC(C)n1c(C)cc(C(=O)COC(=O)c2c(OC)cccc2OC)c1C (stereo unspecified)	0	22	-2	10	x	x
O=C(NCc1cccs1)C1(c2ccccc2)CC1	0	2	8.6*	5	0	3
Cc1sc(N=C(N)N)nc1-c1ccc2c(c1)CCN2C(=O)C1CCCCC1	0	5	5.1*	6	0	-1
O=C(Nc1ccc(S(=O)(=O)N2CCCCCC2)cc1)C(Cl)(Cl)Cl	0	0	6.7*	6	0	-7
O=C(NC1CCCCCC1)c1ccc(N2CCCC2=O)cc1	0	-22	-3	7	x	x
CCC(CC)CN1CCc2nnc(CCNC(=O)COc3ccccc3)n2CC1	1	3	5.1*	15	1	7
Cc1ccc(S(=O)(=O)CCC(=O)N2CCN(c3ccccn3)CC2)cc1	0	-3	5.1*	4	0	-3
CCC(=O)Nc1nnc(SCc2cccc(Cl)c2)s1	0	-2	0	0	x	x
Cn1c(N)c(S(=O)(=O)Nc2cccc(Cl)c2)c(=O)n(C)c1=O	0	-2	7.7*	3	0	0
CCOc1ccc(N2CC(C(=O)OC)CC2=O)cc1 (stereo unspecified)	0	9	6.4*	3	0	-1
NC(=O)COC(=O)/C=C/c1ccc(Cl)cc1	0	3	5.6*	3	0	0
Cc1[nH]c2ccccc2c(=O)c1Br	0	7	5.6*	11	0	7
CCOC(=O)c1ccccc1NC(=O)CN(c1ccccc1OCC)S(C)(=O)=O	0	-11	1	-8	x	x
Nc1nc(Nc2ccc(N3CCOCC3)cc2)cc(Nc2ccncn2)n1	0	4	-1	-3	x	x
COc1cc(C2Nc3ccccc3NC3=C2C(=O)CC(c2ccccc2Cl)C3)cc(OC)c1OC (stereo unspecified)	0	-1	5.6*	16	0	-3
SMILES	FBW7 activator	TEAD-YAP inh	GPR151 activ	MITF inh	GPR151 conf act	GPR119 ag
CCOc1ccccc1NC(=O)COc1ccc(F)cc1	0	-10	0	-3	x	x
COC(=O)c1ccc(/C=C2\N=C(c3cccc(Br)c3)OC2=O)cc1	0	-3	0	-10	x	x
CCOc1cc(/C=N/NC(=O)CNc2ccccc2C)ccc1O	0	10	-1	-8	x	x
Cc1ccc(N2CC(NC(=O)Nc3cccnc3)CC2=O)cc1 (stereo unspecified)	0	-6	2	-5	x	x
C=COCCNC(=O)C(=O)Nc1ccc(OCCCC)cc1	0	10	2	-11	x	x
O=C(CSc1nc(Nc2ccc(F)c(F)c2)c2ccccc2n1)NCC1CCCO1 (stereo unspecified)	0	0	-1	6	x	x
COc1cc(C(=O)Nc2cccc(-c3nc4ncccc4o3)c2)ccc1OCc1ccc(Cl)cc1	0	6	0	13	x	x
CNc1cc(N2CCN(S(=O)(=O)c3ccc4c(c3)CCCC4)CC2)ccc1[N+](=O)[O-]	0	4	13*	-5	-1	0
COc1cccc(C(=O)COC(=O)c2ccc3c(c2)C(=O)N(c2ccc(F)cc2)C3=O)c1	0	0	-1	-12	x	x
COc1cc2c(-c3ccccc3Br)nc3c(c(C)nn3-c3ccccc3)c2cc1OC	0	10	0	10	x	x
CC1(C)Cc2nc3sc4c(SCC(=O)N5CCOCC5)ncnc4c3cc2CO1	0	-5	5.9*	-17	0	-9
COc1ccccc1NC(=O)C1=C(C)NC(SCC(=O)Nc2cccc(Br)c2)=C(C#N)C1c1ccco1 (stereo unspecified)	0	3	1	10	x	x
O=C(Cc1ccccn1)N1CCc2c([nH]c3ccccc23)C1c1ccccn1 (stereo unspecified)	0	7	2	-6	x	x
CCOc1nc(NC(=O)NS(=O)(=O)c2ccccc2)nc(-c2ccccc2)n1	0	-1	5.0*	2	0	1
